Shown are actives, neighbours in structure and some others; about 12% of the full set was active somewhere.
Sfp inh: blocks B. subtilis Sfp PPTase activity; Q9F4F7; Biochemical Sfp PPTase activity, qHTS; Potency, µM, hits mostly inhibitors; 3.5% of 310,000 active; AID 1490;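 note: the enzyme is Sfp with the accession as filed and its product quenches rhodamine fluorescence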
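Buffer: 50 mM Hepes-Na pH 7.6, 10 mM MgCl2, 0.01% Nonidet P-40, 0.01% BSA. Enzyme 15 nM, pre-exposed to compound 15 min; substrates then added and fluorescence change tracked over 30 min.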
G9a block: G9a (human) methyltransferase inhibition; Q96KQ7; G9a H3K9 monomethylation, AlphaScreen, 2 h; Potency, µM (doses to about 102 µM), actives largely listed as inhibitors; 8.8% of 350,000 active; note: nearly all actives have a fitted effect of over 75% in size
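Compounds were preincubated with 20 nM G9a for 15 min, after which biotinylated H3K9 peptide (500 nM) and SAM (20 uM) started a 2 h room-temperature reaction. Monomethylated product was quantified by antibody-based AlphaScreen chemiluminescence.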
PLK1 PBD inh: inhibitors of human PLK1 polo-box domain binding | Plk1 PBD binding of FITC phosphopeptide, fluorescence polarization | Potency, µM, usual class: inhibitors | 2.8% of 360,000 active | AID 720504; note: series mostly up to about 57 µM; nearly all actives have a fitted effect of over 65% in size
Target sequence (P53350 whole entry, looked up, the tested form may be a part): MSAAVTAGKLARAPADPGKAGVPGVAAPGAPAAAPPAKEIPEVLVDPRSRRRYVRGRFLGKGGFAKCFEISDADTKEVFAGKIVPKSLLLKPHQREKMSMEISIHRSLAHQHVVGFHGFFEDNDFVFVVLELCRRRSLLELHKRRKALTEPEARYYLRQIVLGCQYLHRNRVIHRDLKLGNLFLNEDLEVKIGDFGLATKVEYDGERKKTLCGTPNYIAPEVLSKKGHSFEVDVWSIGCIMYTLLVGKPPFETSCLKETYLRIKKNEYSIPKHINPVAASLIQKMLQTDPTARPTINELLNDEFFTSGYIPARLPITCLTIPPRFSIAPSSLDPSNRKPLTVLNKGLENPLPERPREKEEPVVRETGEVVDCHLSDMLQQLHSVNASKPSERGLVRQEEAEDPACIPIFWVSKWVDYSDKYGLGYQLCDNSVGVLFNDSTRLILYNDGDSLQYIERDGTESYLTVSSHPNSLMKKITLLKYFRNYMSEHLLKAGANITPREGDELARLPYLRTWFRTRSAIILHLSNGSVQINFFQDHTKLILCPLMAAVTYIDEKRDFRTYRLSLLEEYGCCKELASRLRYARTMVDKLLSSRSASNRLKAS
HP1b chromo inh: blocks HP1-beta chromodomain binding to methylated histone tails; AlphaScreen HP1-beta / biotin-H3K9me3 peptide binding; 0.56% of 390,000 active; AID 540317; Potency, µM (highest dose often 114 µM), most hits filed as inhibitors; note: nearly all actives have a fitted effect of over 70% in size
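AlphaScreen: HP1-beta (50 nM) preformed 30 min with biotin-H3(1-18)K9me3 peptide (50 nM) in PBS pH 7.4, 0.01% Tween-20. Compound added for 30 min at RT, then streptavidin donor/nickel chelate acceptor beads (10 ug/mL) for 30 min.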
JMJD2A Tudor: blocks the human JMJD2A Tudor domain; 4.4% of 390,000 active; AID 504339; Potency, µM (highest dose often 114 µM), hits mostly inhibitors; AlphaScreen JMJD2A-Tudor / H3K4me3 peptide binding; note: nearly all actives have a fitted effect of over 50% in size
BAZ2B block: blocks human BAZ2B; Q9UIF8; AlphaScreen BAZ2B-H3K14Ac peptide displacement; Potency, µM (top dose mostly 114 µM), most hits filed as inhibitors; 4.4% of 360,000 active; note: nearly all actives have a fitted effect of over 60% in size
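BAZ2B (50 nM) with biotin-H3(5-23)K14Ac peptide (50 nM) in PBS pH 7.4, 0.01% Tween-20, preformed 30 min, then compound 30 min at room temperature; top concentration 110uM. AlphaScreen streptavidin donor/nickel chelate acceptor beads (10 ug/mL final), 20 min dark, signal read.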
Hits are given with their value; ! = repeats disagree; [ ] = dose if it differs, or a comment. Calls come from the whole dose curve; as a rule, active = well fitted curve in the direction sought with a large enough effect; inconclusive = small, poorly fitted or top-dose-only effect, or another doubt; inactive = no such curve, though single readings can be large; an effect the other way counts as inactive or inconclusive.

Results for COc1ccc2nc(NC(=O)CCNS(=O)(=O)c3ccc4c(c3)oc(=O)n4C)sc2c1 ?
Sfp inh: inactive; G9a block: inactive[12.7 µM]; PLK1 PBD inh: inactive; HP1b chromo inh: inactive; JMJD2A Tudor: inactive; BAZ2B block: inconclusive

How did O=C(NC(=S)N1CC1)c1ccccc1 do in these assays?
PLK1 PBD inh: inactive

Results for CCOc1cc(C=C2C(=O)NC(=O)NC2=O)cc([N+](=O)[O-])c1O ?
Sfp inh: 35µM; BAZ2B block: 56µM

How did COc1cc(OC)cc(C(=O)NC(=S)N2C[C@H]3C[C@H](C2)c2cccc(=O)n2C3)c1 do in these assays?
Sfp inh: inactive; G9a block: 50µM; PLK1 PBD inh: inactive; HP1b chromo inh: inactive; JMJD2A Tudor: inactive; BAZ2B block: inconclusive

What do the screens show for `O=C(NC1(C(F)(F)F)Oc2ccc(Cl)cc2O1)N1CCC2(CC1)OCCO2` (stereo not given)?
Sfp inh: 79.4µM; G9a block: inconclusive; PLK1 PBD inh: inactive; HP1b chromo inh: inactive; JMJD2A Tudor: 31.6µM; BAZ2B block: 79.4µM

What do the screens show for `O=C(NCCCCc1ccccc1)c1ccccc1Br`?
PLK1 PBD inh: inactive; HP1b chromo inh: inactive; JMJD2A Tudor: inactive

Results for CC(C)(C)NCc1cccn1-c1sc2c(c1C#N)CCCC2 ?
Sfp inh: inactive; G9a block: inconclusive; PLK1 PBD inh: inactive; HP1b chromo inh: inconclusive; JMJD2A Tudor: 28.2µM; BAZ2B block: 56.2µM

Results for COc1cc2c(cc1O)C[C@H]1c3c(cc(O)c(OC)c3-2)CCN1C ?
Sfp inh: inactive; G9a block: inactive; PLK1 PBD inh: inactive; HP1b chromo inh: inactive; JMJD2A Tudor: inactive; BAZ2B block: inactive

How did O=C(Cc1ccc(Cl)c(Cl)c1)N1CCCC[C@H]1CN1CCCC1 do in these assays?
Sfp inh: inactive

What do the screens show for `C=C(C)[C@H]1[C@H]2OC(=O)[C@@H]1[C@]1(O)C[C@H]3O[C@]34C(=O)O[C@H]2[C@@]14C`?
Sfp inh: inactive; G9a block: inactive[21.5 µM]

Results for S=P(Nn1cnnc1)(c1ccc(Br)cc1)c1ccc(Br)cc1 ?
Sfp inh: 79.4µM; G9a block: inactive; PLK1 PBD inh: inactive; HP1b chromo inh: inactive; JMJD2A Tudor: inactive; BAZ2B block: inactive

How did CN(C)[C@@H]1C(=O)C(C(N)=O)=C(O)[C@@]2(O)C(=O)C3=C(O)c4c(O)cccc4[C@@](C)(O)C3[C@H](O)C12 (stereo not given in full) do in these assays?
G9a block: 4.5µM; PLK1 PBD inh: 13µM!; HP1b chromo inh: 14µM!; JMJD2A Tudor: 3.2µM; BAZ2B block: 6.3µM

How did CC[C@@H](CO)NC(=O)[C@H]1C=C2c3cccc4c3c(cn4C)C[C@H]2N(C)C1 do in these assays?
Sfp inh: 56.2µM; G9a block: inactive[12.7 µM]

How did O=C(O)c1nn(Cc2ccc(Cl)cc2Cl)c2ccccc12 do in these assays?
Sfp inh: inactive; G9a block: 2.24µM!; PLK1 PBD inh: inactive; HP1b chromo inh: inactive; JMJD2A Tudor: inactive; BAZ2B block: inactive

What do the screens show for `O=C(Nc1ccc2oc(-c3cccnc3)nc2c1)c1ccc(-c2cccc(Cl)c2)o1`?
G9a block: inconclusive; HP1b chromo inh: inconclusive; JMJD2A Tudor: 79µM; BAZ2B block: 56µM

What do the screens show for `O=Cc1cn(Cc2ccccc2[N+](=O)[O-])c2ccccc12`?
Sfp inh: inactive; G9a block: inconclusive; PLK1 PBD inh: inactive; HP1b chromo inh: inactive; JMJD2A Tudor: inconclusive; BAZ2B block: inconclusive

What do the screens show for `CC(C)C[C@H](NC(=O)CNC(=O)[C@H](CCC(N)=O)NC(=O)[C@H](Cc1ccc(O)cc1)NC(=O)[C@@H](NC(=O)[C@H](Cc1ccc(O)cc1)NC(=O)CNC(=O)[C@@H](N)CCCN=C(N)N)C(C)C)C(=O)O`?
Sfp inh: inactive

Results for COC(=O)Cn1cc(C=C2C(=O)N(C)C(=O)N(C)C2=O)c2ccccc21 ?
Sfp inh: inactive; PLK1 PBD inh: inconclusive; HP1b chromo inh: inactive; JMJD2A Tudor: inactive; BAZ2B block: inactive

Results for COc1ccccc1N1CCN(CCc2c[nH]c3cc4c(cc23)OCO4)CC1 ?
PLK1 PBD inh: inactive; HP1b chromo inh: inconclusive; JMJD2A Tudor: 25µM

How did CSc1ccc(Cl)c(C(=O)OCC(=O)N2CCN(C(=O)c3ccco3)CC2)c1 do in these assays?
G9a block: inconclusive; PLK1 PBD inh: inactive; HP1b chromo inh: inactive; JMJD2A Tudor: inactive; BAZ2B block: inactive

How did Nc1ccc(CCN2CCCC2)cc1 do in these assays?
Sfp inh: inactive; G9a block: 40µM; PLK1 PBD inh: inactive; HP1b chromo inh: inactive; JMJD2A Tudor: inactive; BAZ2B block: inactive

Results for CC1CC2CCC(O2)C(C)C(=O)OC(C)CC2CCC(O2)C(C)C(=O)OC(C)CC2CCC(O2)C(C)C(=O)OC(C)CC2CCC(O2)C(C)C(=O)O1 (stereo not given) ?
Sfp inh: inactive

How did Cc1ccc(-c2nc(CN3C(=O)CN=C(c4ccccc4)c4cc(Cl)ccc43)c(C)o2)cc1 do in these assays?
G9a block: inactive; HP1b chromo inh: inactive; JMJD2A Tudor: inactive; BAZ2B block: inactive

Results for COc1cc(/C=C2\C(=O)NC(=O)N(CCc3ccc(F)cc3)C2=O)ccc1O ?
Sfp inh: inconclusive; G9a block: 40µM; PLK1 PBD inh: 0.75µM; HP1b chromo inh: inactive; JMJD2A Tudor: inactive; BAZ2B block: inactive

What do the screens show for `CCc1ccccc1NC(=O)c1cccn(Cc2ccccc2F)c1=O`?
G9a block: inactive; HP1b chromo inh: inactive; JMJD2A Tudor: inactive; BAZ2B block: inactive

How did Clc1ccc(Cl)cc1 do in these assays?
Sfp inh: inactive; G9a block: inactive

How did COc1ccc(OC)c(CCNCc2c(C(=O)O)c(C)n(Cc3ccc(F)cc3Cl)c2C)c1 do in these assays?
G9a block: inactive; HP1b chromo inh: inactive; JMJD2A Tudor: inconclusive; BAZ2B block: 50µM

What do the screens show for `O=C1NC(=O)C(C2CCCCCC2)C(=O)N1`?
PLK1 PBD inh: inactive; HP1b chromo inh: inactive; JMJD2A Tudor: inactive

What do the screens show for `c1ccc2sc(C3(N4CCCCC4)CCCCC3)cc2c1`?
Sfp inh: inactive; G9a block: 8.9µM!

Compound activity from PubChem.
